From PubChem BioAssay
Activity calls are given as the source filed them. Unless noted, no rule for the calls is given here.

Experiments:
[1] = HepG2 liver cancer cell viability effects, profiling panel, resazurin fluorescence, 24 h, PK04 Diversity Set (AID 1172); details: higher = more signal
[2] = basal S. cerevisiae growth modulation, no modifier, primary screen, OD600, strain BY4716, 24 h, basal condition (AID 1173); details: OD600, 24 h, higher = more signal, called active from +8 up or from −8 down
[3] = MM1S myeloma cell viability, profiling panel, resazurin fluorescence, basal, 24 h, PK04 Diversity Set (AID 1174); details: higher = more signal, called active from +8 up or from −8 down;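 also: MM1S multiple myeloma cell line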
[4] = target: Dihydroorotate dehydrogenase (quinone), mitochondrial (Plasmodium falciparum (isolate 3D7)) (UniProt Q08210); assay: PfDHODH enzyme inhibitors, primary screen, biochemical, C-terminal His tag, absorbance 600 nm (AID 1175); details: DCIP absorbance 600 nm, higher = more signal, called active from +8 up or from −8 down;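 also: recombinant parasite enzyme with a five histidine tag at its C terminus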
[5] = P. aeruginosa biofilm formation inhibitors, primary screen, strain PAO1, LB-PBS medium, absorbance 600 nm (AID 1176); details: P. aeruginosa PAO1 growth/biofilm, A600, 12 h; higher = more signal
[6] = S. cerevisiae RM11-1a growth modifiers, primary screen, strain RM11-1a, OD600, basal, 24 h (AID 1177); details: OD600, 24 h, higher = more signal, called active from +8 up or from −8 down;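 also: cultures grown under basal conditions with no added stressor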
[7] = E. coli acrAB mutant growth effects, primary screen, E. coli filamentation inducers, strain DRC39, OD650, 24 h (AID 1178); details: higher = more signal, called active from +8 up or from −8 down;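 also: growth measured as culture turbidity by optical density at 650 nm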
[8] = E. coli acrAB mutant growth effects, primary screen, E. coli filamentation inducers, strain DRC39, OD650, 48 h (AID 1179);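 also: screen aims at cell division blockers that make cells filament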; details: E. coli DRC39 delta-acrAB growth, higher = more signal, called active from +8 up or from −8 down
[9] = RPMI8226 myeloma cell viability, profiling panel, resazurin fluorescence, basal, 24 h, PK04 Diversity Set (AID 1180); details: higher = more signal;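 also: RPMI8826 multiple myeloma cell line at 5000 cells per well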
[10] = target: E3 ubiquitin-protein ligase XIAP (Homo sapiens) (UniProt P98170); assay: XIAP binders, primary screen, biophysical, small-molecule microarray, fluorescence 635 nm (AID 1181); details: small-molecule microarray binding, higher = more signal;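 also: score merges 667 nm emission and signal to noise over triplicate slides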
[11] = system: XIP peptide (Xip251-270) binding; assay: small-molecule binders of XIP peptide, primary screen, biochemical, small-molecule microarray, fluorescence 635/667 nm, 0.1 µg/mL protein (AID 1182); details: fluorescent protein binding, 635 nm, higher = more signal, called active from +8 up or from −8 down
[12] = system: XIP peptide (Xip251-270); assay: small-molecule binders of XIP peptide, primary screen, biochemical, small-molecule microarray, fluorescence 635/667 nm, 0.5 µg/mL protein (AID 1183); details: small-molecule microarray binding, fluorescence 635 nm; higher = more signal
[13] = Plasmodium falciparum growth inhibition, primary screen, strain 3D7, DAPI fluorescence, 100 nL (AID 1184);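 also: parasites grown inside human red blood cells in medium with human serum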; details: P. falciparum 3D7 growth, 3 d, higher = more signal
[14] = target: Homeobox protein Hox-A13 (Mus musculus) (UniProt Q62424); assay: inhibitors of HoxA13-DNA binding, primary screen, biochemical, fluorescence polarization, labeled oligonucleotide (AID 1185); details: 15 min, higher = more signal, called active from +8 up or from −8 down
Homeobox protein Hox-A13 (Mus musculus), sequence (Q62424 whole entry, looked up): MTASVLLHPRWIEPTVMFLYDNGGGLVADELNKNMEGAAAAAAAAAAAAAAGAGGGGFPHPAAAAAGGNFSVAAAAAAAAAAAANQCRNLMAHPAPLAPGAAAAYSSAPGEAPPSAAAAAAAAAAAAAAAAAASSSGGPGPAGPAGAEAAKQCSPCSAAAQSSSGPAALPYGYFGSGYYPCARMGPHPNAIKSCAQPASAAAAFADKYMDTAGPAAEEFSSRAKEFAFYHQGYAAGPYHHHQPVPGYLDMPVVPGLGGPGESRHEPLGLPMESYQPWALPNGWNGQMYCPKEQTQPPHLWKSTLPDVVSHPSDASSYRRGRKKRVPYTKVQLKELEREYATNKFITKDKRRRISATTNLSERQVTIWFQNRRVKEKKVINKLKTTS

E3 ubiquitin-protein ligase XIAP (Homo sapiens), sequence (P98170 whole entry, looked up): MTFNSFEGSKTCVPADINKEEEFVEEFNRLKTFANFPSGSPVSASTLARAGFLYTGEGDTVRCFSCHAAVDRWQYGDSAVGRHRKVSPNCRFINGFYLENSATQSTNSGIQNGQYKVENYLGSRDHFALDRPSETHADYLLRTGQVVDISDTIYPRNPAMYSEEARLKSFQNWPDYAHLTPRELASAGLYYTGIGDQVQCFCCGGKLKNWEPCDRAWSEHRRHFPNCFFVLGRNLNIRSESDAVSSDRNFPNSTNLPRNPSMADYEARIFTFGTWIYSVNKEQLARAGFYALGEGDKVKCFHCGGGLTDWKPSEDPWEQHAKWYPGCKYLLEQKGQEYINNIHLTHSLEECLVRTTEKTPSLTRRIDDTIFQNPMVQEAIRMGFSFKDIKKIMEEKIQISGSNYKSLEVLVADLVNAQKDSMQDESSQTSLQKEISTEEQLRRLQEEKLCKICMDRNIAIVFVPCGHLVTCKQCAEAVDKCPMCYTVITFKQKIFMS
Dihydroorotate dehydrogenase (quinone), mitochondrial (Plasmodium falciparum (isolate 3D7)), sequence (Q08210 whole entry, looked up): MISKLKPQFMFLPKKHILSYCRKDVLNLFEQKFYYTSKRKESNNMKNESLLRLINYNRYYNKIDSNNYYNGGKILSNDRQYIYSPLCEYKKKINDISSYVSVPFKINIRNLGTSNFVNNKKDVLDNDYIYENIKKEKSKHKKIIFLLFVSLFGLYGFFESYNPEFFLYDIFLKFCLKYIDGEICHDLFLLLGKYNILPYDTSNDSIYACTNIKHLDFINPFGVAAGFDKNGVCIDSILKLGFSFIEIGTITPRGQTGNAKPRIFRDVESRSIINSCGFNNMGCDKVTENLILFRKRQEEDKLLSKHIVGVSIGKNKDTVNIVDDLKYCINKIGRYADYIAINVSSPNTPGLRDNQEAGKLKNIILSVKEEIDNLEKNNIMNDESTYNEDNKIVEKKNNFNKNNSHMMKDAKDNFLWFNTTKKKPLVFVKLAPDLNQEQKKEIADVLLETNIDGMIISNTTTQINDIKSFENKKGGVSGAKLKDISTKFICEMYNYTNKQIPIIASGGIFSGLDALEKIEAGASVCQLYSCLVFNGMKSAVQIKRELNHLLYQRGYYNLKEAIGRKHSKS

Structure (SMILES)	z-score [1]	z-score [2]	z-score [3]	composite z-score [4]	z-score [5]	z-score [6]	z-score [7]	z-score [8]	z-score [9]	composite z-score [10]	composite z-score [11]	composite z-score [12]	z-score [13]	z-score [14]
C[C@@H](c1ccccc1)N1C(=O)[C@H]2[C@H]3[C@H](O)[C@H](O)CC(=NOCc4ccccc4)[C@@H]3CC[C@H]2C1=O	-0.511	-0.123 (inactive)	-0.457 (inactive)	0.805 (inactive)	-0.0819 (inactive)	-0.183 (inactive)	-0.241 (inactive)	-0.0934 (inactive)	-0.181	-0.185	0.641 (inactive)	0.169	-1.49	-3 (inactive)
COC(=O)CC=C[C@@H](C)[C@@H](C=NOC[C@@H](O)COCc1ccco1)NS(=O)(=O)c1ccc(C)cc1	-0.8	0.0959 (inactive)	-0.309 (inactive)	0.444 (inactive)	-0.312 (inactive)	0.186 (inactive)	0.388 (inactive)	0.124 (inactive)	-0.974	-0.309	0.133 (inactive)	0.239	-0.546	-3.79 (inactive)
COc1ccc(COC(=O)NN=C2C[C@@H](O)[C@@H](O)[C@@H]3[C@@H]4C(=O)N(Cc5ccccc5)C(=O)[C@@H]4CC[C@@H]23)cc1	1.13	0.18 (inactive)	0.259 (inactive)	0.207 (inactive)	0.0335 (inactive)	0.325 (inactive)	0.918 (inactive)	0.935 (inactive)	1.12	-0.102	-0.662 (inactive)	0.0404	0.0711	0.19 (inactive)
CC(C)C(=O)N[C@H]1CCCN1C(=O)C=Cc1ccccc1	-0.274	0.881 (inactive)	-0.46 (inactive)	0.581 (inactive)	0.897 (inactive)	1.18 (inactive)	-0.0435 (inactive)	-0.898 (inactive)	-1.03	-0.0476	0.934 (inactive)	-0.168	-0.64	-2.18 (inactive)
CO[C@H]1COC(=O)CC=C[C@@H](C)COC(=O)[C@H]2CCCN2C(=O)CC=C[C@H]1C	-0.3	-0.872 (inactive)	-0.0093 (inactive)	0.119 (inactive)	0.246 (inactive)	0.473 (inactive)	1.14 (inactive)	0.745 (inactive)	-0.258	0.0595	0.0735 (inactive)	0.286	0.655	-0.292 (inactive)
CO[C@@H]1COC(=O)CC=C[C@H](C)[C@H](OC)COC(=O)[C@@H]2CCCN2C(=O)CC=C[C@H]1C	-0.144	-1.17 (inactive)	0.918 (inactive)	-0.222 (inactive)	-1.33 (inactive)	-0.203 (inactive)	0.422 (inactive)	-0.0617 (inactive)	0.306	-0.02	0.233 (inactive)	0.607	-1.52	-1.11 (inactive)
COC(=O)[C@H](C)NC(=O)CCC1CC(OC(=O)NCc2cccc3ccccc23)CC2(CCCC(COC(=O)NCCCN3CCCC3=O)O2)O1 (some centres not stated)	0.607	-0.0554 (inactive)	0.478 (inactive)	-0.104 (inactive)	0.286 (inactive)	0.0627 (inactive)	0.992 (inactive)	-1.34 (inactive)	-0.0303	-0.273	1.17 (inactive)	0.582	-0.529	-3.27 (inactive)
CC(C)=NO[C@@H](C)c1cn([C@H](CO)Cc2ccccc2)nn1	-1.27	-1.16 (inactive)	-0.597 (inactive)	-1.44 (inactive)	0.0889 (inactive)	-2.2 (inactive)	0.0116 (inactive)	-1.77 (inactive)	-1.18	0.314	-0.407 (inactive)	0.241	0.412	1.06 (inactive)
C=CCOCC1CN2[C@@H](CC[C@@H](C)[C@@H]2c2ccc(Br)cc2)C(=O)O1 (some centres not stated)	0.685	-0.139 (inactive)	0.824 (inactive)	-0.959 (inactive)	0.013 (inactive)	1.14 (inactive)	0.622 (inactive)	-0.0542 (inactive)	1.49	-0.184	0.0364 (inactive)	-0.104	1.72	-0.43 (inactive)
COc1ccc(-c2cnnc(CCCn3ccnc3-c3ccccc3)n2)cc1	-1.18	-0.72 (inactive)	-0.891 (inactive)	0.552 (inactive)	1.17 (inactive)	-0.252 (inactive)	-0.867 (inactive)	-0.634 (inactive)	-1.38	-0.0143	0.0584 (inactive)	0.492	-0.964	-3.52 (inactive)
CCOC(=O)CCN1C(=O)[C@H]2[C@H]3[C@H](O)[C@H](O)CC(=NNC(=O)OCc4ccccc4)[C@H]3CC[C@H]2C1=O	-0.0842	-0.712 (inactive)	-0.364 (inactive)	-0.192 (inactive)	1.1 (inactive)	-1.26 (inactive)	-0.213 (inactive)	-0.354 (inactive)	0.0536	-0.163	0.0983 (inactive)	-0.0907	-0.873	-3.59 (inactive)
COC(=O)CC=C[C@@H](C)[C@@H](C=NOC(C)CN1CCCCc2nc(C)c(C)cc21)OC (some centres not stated)	-0.264	-0.927 (inactive)	0.0144 (inactive)	0.244 (inactive)	-0.0417 (inactive)	-0.46 (inactive)	0.324 (inactive)	0.257 (inactive)	-0.0511	-0.459	0.771 (inactive)	0.444	1	-4.37 (inactive)
CCN1C(=O)[C@H]2[C@H]3[C@H](O)[C@H](O)CC(=NNC(=O)OCc4ccccc4)[C@H]3CC[C@H]2C1=O	-0.0019	-0.277 (inactive)	-0.193 (inactive)	-0.052 (inactive)	0.814 (inactive)	-0.727 (inactive)	-0.47 (inactive)	-1.79 (inactive)	-0.163	-0.102	-0.249 (inactive)	0.129	-0.114	-1.7 (inactive)
CCOC(=O)CCN1C(=O)[C@H]2[C@H]3[C@H](O)[C@H](O)CC(=NNC(=O)OCC)[C@H]3CC[C@H]2C1=O	-0.207	-1.01 (inactive)	0.137 (inactive)	0.519 (inactive)	0.614 (inactive)	0.235 (inactive)	-0.216 (inactive)	-0.318 (inactive)	-0.0651	0.106	3.24 (inactive)	-0.397	-1.58	-4.5 (inactive)
CC(C)=NOC[C@@H](O)[C@H]1O[C@@H]2OC(C)(C)O[C@@H]2[C@H]1O	-0.831	-0.0545 (inactive)	-0.369 (inactive)	0.759 (inactive)	-0.443 (inactive)	0.0762 (inactive)	0.757 (inactive)	0.704 (inactive)	-0.686	-0.389	0.524 (inactive)	-0.122	0.292	0.483 (inactive)
C[C@@H]1CC[C@H]2C(=O)OC(CN3C(=O)c4ccccc4C3=O)CN2[C@H]1c1ccc(Br)cc1 (some centres not stated)	0.462	-0.501 (inactive)	0.668 (inactive)	0.639 (inactive)	-0.27 (inactive)	0.183 (inactive)	0.786 (inactive)	0.467 (inactive)	0.685	-0.0438	-0.212 (inactive)	0.338	0.49	-0.956 (inactive)
CC(=O)OC[C@H]1O[C@@H](ON=C(C)C)[C@H](OC(C)=O)[C@@H](OC(C)=O)[C@@H]1OC(C)=O	0.199	0.515 (inactive)	-0.0437 (inactive)	-0.696 (inactive)	0.569 (inactive)	0.0958 (inactive)	-0.308 (inactive)	-2.31 (inactive)	-0.0678	0.0478	-0.0542 (inactive)	-0.245	0.213	-0.383 (inactive)
CCN1C(=O)[C@H]2[C@H]3[C@H](O)[C@H](O)CC(=NOCC=C(C)CCC=C(C)C)[C@@H]3CC[C@H]2C1=O	-0.623	-6.59 (inactive)	-0.719 (inactive)	-1.16 (inactive)	-0.446 (inactive)	-0.29 (inactive)	0.42 (inactive)	-0.731 (inactive)	-0.517	0.155	-0.544 (inactive)	0.615	-0.298	-3.73 (inactive)
